Among all 5,500 compounds or so, about 2,000 (36%) were called active. Inconclusive results (about 18%) are left out. Cut-off read from the data, not from the text of the source: active = normalized growth mostly below about 0.91 (no sharp cut-off); inconclusive = no clear call, values can overlap the other calls; inactive = mostly above about 0.92. The list shows a part of the results.
Experiment: chemical genetic growth profiling, strain panel (AID 1159580);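 note: tested at 20 µM; growth read once vehicle control cultures reached saturation at 30 °C; 1 = growth at the plate median or of vehicle wells; lower values mean less growth of the strain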
Details: growth OD

Measured: normalized growth

COc1ccc2c(c1)[nH]c1c(C)nccc12
inactive: S. cerevisiae deletion strains, locus YJR075W, strain HOC1, active compounds read low 1.02 | S. cerevisiae deletion strains, locus YKL009W, strain mrt4, active compounds read low 0.954 | S. cerevisiae deletion strains, locus YKL068W, active compounds read low 0.978 | S. cerevisiae deletion strains, locus YKL085W, strain MDH1 (second series), active compounds read low 0.979 | S. cerevisiae deletion strains, locus YKL085W, strain MDH1, active compounds read low 0.979 | S. cerevisiae deletion strains, locus YKL160W, strain elf1, active compounds read low 0.996 | S. cerevisiae deletion strains, locus YKL190W, strain CNB1, active compounds read low 1.01 | S. cerevisiae deletion strains, locus YKR001C, strain vps1, active compounds read low 0.962 | S. cerevisiae deletion strains, locus YKR026C, strain gcn3, active compounds read low 0.978 | S. cerevisiae deletion strains, locus YKR091W, strain srl3, active compounds read low 0.996 | S. cerevisiae deletion strains, locus YLL001W, strain dnm1, active compounds read low 0.987 | S. cerevisiae deletion strains, locus YLL026W, active compounds read low 0.993 | S. cerevisiae deletion strains, locus YLL041C, strain sdh2, active compounds read low 0.993 | S. cerevisiae deletion strains, locus YLR027C, strain aat2, active compounds read low 0.992 | S. cerevisiae deletion strains, locus YLR039C, strain RIC1, active compounds read low 1.22 | S. cerevisiae deletion strains, locus YLR058C, strain SHM2, active compounds read low 1.01 | S. cerevisiae deletion strains, locus YLR102C, strain apc9, active compounds read low 0.981 | S. cerevisiae deletion strains, locus YLR113W, strain HOG1, active compounds read low 1 | S. cerevisiae deletion strains, locus YLR221C, strain rsa3, active compounds read low 0.995 | S. cerevisiae deletion strains, locus YLR258W, strain gsy2, active compounds read low 0.995 | S. cerevisiae deletion strains, locus YLR262C, strain YPT6 (second series), active compounds read low 1.03 | S. cerevisiae deletion strains, locus YLR262C, strain YPT6, active compounds read low 1.21 | S. cerevisiae deletion strains, locus YLR268W, strain sec22, active compounds read low 1 | S. cerevisiae deletion strains, locus YLR320W, strain mms22, active compounds read low 1 | S. cerevisiae deletion strains, locus YLR330W, strain CHS5, active compounds read low 0.997 | S. cerevisiae deletion strains, locus YLR342W, strain FKS1 (second series), active compounds read low 1.02 | S. cerevisiae deletion strains, locus YLR342W, strain FKS1, active compounds read low 1 | S. cerevisiae deletion strains, locus YLR357W, strain rsc2, active compounds read low 0.978 | S. cerevisiae deletion strains, locus YLR370C, strain arc18, active compounds read low 1 | S. cerevisiae deletion strains, locus YLR371W, strain rom2, active compounds read low 0.979 | S. cerevisiae deletion strains, locus YLR384C, strain iki3, active compounds read low 0.999 | S. cerevisiae deletion strains, locus YLR418C, strain cdc73, active compounds read low 1.03 | S. cerevisiae deletion strains, locus YML016C, strain PPZ1, active compounds read low 1.01 | S. cerevisiae deletion strains, locus YML032C, strain rad52, active compounds read low 0.926 | S. cerevisiae deletion strains, locus YML120C, strain ndi1, active compounds read low 1 | S. cerevisiae deletion strains, locus YML124C, strain tub3, active compounds read low 0.982 | S. cerevisiae deletion strains, locus YMR058W, strain fet3, active compounds read low 0.983 | S. cerevisiae deletion strains, locus YMR078C, strain ctf18, active compounds read low 0.976 | S. cerevisiae deletion strains, locus YMR125W, strain sto1, active compounds read low 0.975 | S. cerevisiae deletion strains, locus YMR129W, active compounds read low 0.988 | S. cerevisiae deletion strains, locus YMR205C, strain PFK2, active compounds read low 0.999 | S. cerevisiae deletion strains, locus YMR223W, strain ubp8, active compounds read low 0.962 | S. cerevisiae deletion strains, locus YMR231W, strain pep5, active compounds read low 1.01 | S. cerevisiae deletion strains, locus YMR263W, strain SAP30, active compounds read low 1.01 | S. cerevisiae deletion strains, locus YMR307W, strain GAS1, active compounds read low 1.12 | S. cerevisiae deletion strains, locus YNL067W, strain RPL9B, active compounds read low 0.971 | S. cerevisiae deletion strains, locus YNL071W, strain lat1, active compounds read low 0.991 | S. cerevisiae deletion strains, locus YNL128W, strain TEP1, active compounds read low 1.03 | S. cerevisiae deletion strains, locus YNL153C, strain GIM3, active compounds read low 1.02 | S. cerevisiae deletion strains, locus YNL183C, strain NPR1, active compounds read low 0.982 | S. cerevisiae deletion strains, locus YNL209W, strain ssb2, active compounds read low 0.996 | S. cerevisiae deletion strains, locus YNL233W, strain BNI4, active compounds read low 1.01 | S. cerevisiae deletion strains, locus YNL248C, strain rpa49, active compounds read low 0.966 | S. cerevisiae deletion strains, locus YNL250W, strain rad50, active compounds read low 0.986 | S. cerevisiae deletion strains, locus YNL271C, strain bni1, active compounds read low 0.991 | S. cerevisiae deletion strains, locus YNL298W, strain CLA4, active compounds read low 0.968 | S. cerevisiae deletion strains, locus YNL307C, strain MCK1, active compounds read low 0.967 | S. cerevisiae deletion strains, locus YNL322C, strain KRE1 (second series), active compounds read low 1 | S. cerevisiae deletion strains, locus YNL322C, strain KRE1, active compounds read low 1.01 | S. cerevisiae deletion strains, locus YNR049C, strain mso1, active compounds read low 0.997 | S. cerevisiae deletion strains, locus YNR052C, strain pop2, active compounds read low 0.961 | S. cerevisiae deletion strains, locus YOL006C, strain TOP1, active compounds read low 0.963 | S. cerevisiae deletion strains, locus YOL012C, strain htz1 1.03 | S. cerevisiae deletion strains, locus YOL147C, strain pex11, active compounds read low 0.984 | S. cerevisiae deletion strains, locus YOR001W, strain rrp6, active compounds read low 1.02 | S. cerevisiae deletion strains, locus YOR061W, strain CKA2, active compounds read low 1.04 | S. cerevisiae deletion strains, locus YOR069W, strain VPS5, active compounds read low 1 | S. cerevisiae deletion strains, locus YOR070C, strain gyp1, active compounds read low 0.995 | S. cerevisiae deletion strains, locus YOR080W, strain dia2, active compounds read low 1.01 | S. cerevisiae deletion strains, locus YOR083W, strain WHI5, active compounds read low 0.996 | S. cerevisiae deletion strains, locus YOR106W, strain vam3, active compounds read low 0.983 | S. cerevisiae deletion strains, locus YOR136W, strain idh2, active compounds read low 0.971 | S. cerevisiae deletion strains, locus YOR144C, strain elg1, active compounds read low 0.988 | S. cerevisiae deletion strains, locus YOR184W, strain ser1, active compounds read low 0.953 | S. cerevisiae deletion strains, locus YOR231W, strain MKK1, active compounds read low 1 | S. cerevisiae deletion strains, locus YOR265W, strain rbl2, active compounds read low 0.996 | S. cerevisiae deletion strains, locus YOR270C, strain vph1, active compounds read low 0.974 | S. cerevisiae deletion strains, locus YOR290C, strain snf2, active compounds read low 0.99 | S. cerevisiae deletion strains, locus YOR316C, strain cot1, active compounds read low 0.985 | S. cerevisiae deletion strains, locus YPL051W, strain arl3, active compounds read low 0.986 | S. cerevisiae deletion strains, locus YPL055C, strain LGE1, active compounds read low 1.02 | S. cerevisiae deletion strains, locus YPL078C, strain atp4, active compounds read low 0.995 | S. cerevisiae deletion strains, locus YPL106C, strain sse1, active compounds read low 0.972 | S. cerevisiae deletion strains, locus YPL240C, strain hsp82, active compounds read low 0.981 | S. cerevisiae deletion strains, locus YPL241C, strain CIN2, active compounds read low 1.01 | S. cerevisiae deletion strains, locus YPL256C, strain CLN2, active compounds read low 1.01 | S. cerevisiae deletion strains, locus YPR119W, strain clb2, active compounds read low 0.988 | S. cerevisiae deletion strains, locus YPR141C, strain kar3, active compounds read low 0.979 | S. cerevisiae deletion strains, locus YPR163C, strain tif3, active compounds read low 0.975 | S. cerevisiae deletion strains, locus YPR167C, strain met16, active compounds read low 1 | S. cerevisiae deletion strains, strain wtn01, active compounds read low 0.998 | S. cerevisiae strains, strain wild type, active compounds read low 0.998
